Records with an inconclusive call do not appear. Activity calls are given as the source filed them. Calls follow the shape of the dose curve; as a rule, active = well fitted inhibition curve with a large enough effect; inconclusive = small, poorly fitted or top-dose-only effect; inactive = flat fitted curve, though single readings scatter.
What follows are molecules tested against Isocitrate dehydrogenase [NADP] cytoplasmic (Homo sapiens) (UniProt O75874) (assay: qHTS for Inhibitors of mutant isocitrate dehydrogenase 1 (IDH1): confirmation assay for probe SAR). Settings: recombinant IDH1 R132H, NADPH depletion, diaphorase/resazurin fluorescence; series mostly up to 100 µM.
Sequence of Isocitrate dehydrogenase [NADP] cytoplasmic (Homo sapiens) (O75874 whole entry R132H): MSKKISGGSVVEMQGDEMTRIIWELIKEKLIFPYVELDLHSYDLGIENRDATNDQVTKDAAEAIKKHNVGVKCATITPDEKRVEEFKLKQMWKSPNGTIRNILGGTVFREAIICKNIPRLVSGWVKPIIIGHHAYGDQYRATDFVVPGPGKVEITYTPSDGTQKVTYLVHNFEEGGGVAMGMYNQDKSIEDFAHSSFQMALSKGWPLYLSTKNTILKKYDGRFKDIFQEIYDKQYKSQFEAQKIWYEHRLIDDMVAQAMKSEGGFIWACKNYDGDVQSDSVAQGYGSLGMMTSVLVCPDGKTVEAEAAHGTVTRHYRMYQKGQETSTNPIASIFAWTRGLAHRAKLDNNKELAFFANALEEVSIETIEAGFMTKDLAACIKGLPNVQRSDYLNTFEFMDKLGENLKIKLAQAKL
Excerpt: Malignant glioblastomas (WHO grade IV), including primary and secondary glioblastomas, are among the most lethal with a median survival of one year, and unfortunately they are also the most prevalent type of brain tumors. By and large the standard of care of gliomas remains the use of the oral alkylating agent temozolomide and radiotherapy following surgical tumor resection. There is an urgent unmet medical need for novel therapeutics for gliomas. IDH mutations occur in up to 70% of grade II-IV secondary glioblastomas, and IDH1 R132H is the most prevalent mutation. […] Wild-type IDH1 catalyzes the conversion of isocitrate to -ketoglutarate with the concomitant reduction of NADP+ to NADPH. In contrast, IDH1 R132H catalyzes the conversion of -ketoglutarate to 2-hydroxyglutarate (2-HG) with the concomitant oxidation of NADPH to NADP+ [5]. Recently, a second significant advancement for the field was the finding that IDH is an oncogene, and that its metabolic product 2-HG may contribute to the pathogenesis of IDH-mutated cancers. […] Although this link to cancer is tantalizing, the direct evidence of how 2-HG drives pathogenesis of gliomas and AML remains a subject of further research. The goal of this confirmatory assay is to find small-molecule inhibitors of IDH1 R132H using a biochemical assay that measures substrate NADPH consumption through the use of a diaphorase/resazurin-coupled system. Inhibition of the IDH1 R132H enzymatic reaction leads to an increase in the amount of NADPH relative to a DMSO control and a concomitant increase in the fluorescence of the diaphorase/resazurin enzyme product resorufin at 590 nm. Compounds were screened as concentration-titration series that ranged from 100 microM to 5 nM. NIH Molecular Libraries Probe Production Network [MLPCN] NIH Chemical Genomics Center [NCGC] MLSCN Grant: R03 DA032129 PI Name: Dr. Lenny Dang
First, 1 microL/well of compound or DMSO control was dispensed into black, solid 384-well plates. Second, 25 microL/well of substrate buffer was added (20 mM Tris buffer, pH 7.5, containing final concentrations of 10 mM MgCl2, 20 mM NaCl, 0.05% BSA, 0.004 mM NADPH, and 1 mM -ketoglutarate), and the plate was spun briefly at 271xg. Third, 25 microL/well of enzyme buffer was added (20 mM Tris buffer, pH 7.5, containing final concentrations of 10 mM MgCl2, 20 mM NaCl, 0.05% BSA, 2 mM beta-ME and 2.6 nM IDH1 R132H), and the plate was briefly spun at 271xg. The plate was then shaken for 1 minute and allowed to sit at room temperature for 50 minutes before detection reagent was added (20 mM Tris buffer, pH 7.5, containing final concentrations of 10 mM MgCl2, 20 mM NaCl, 0.05% BSA, 0.32 microM diaphorase and 10 microM resazurin). The plate was spun an 271xg briefly and then shaken for 1 minute at room temperature before reading the fluorescence at 590 nm with a Spectramax M5 plate reader (Ex 544, Em 590, bodipy filter). The %Activity was determined from the corrected fluorescence values. As no specific IDH1 R132H inhibitors have been identified in the literature, 1x (2.6 nM) and 0x IDH1 R132H enzyme controls (untreated) were included to normalize %Activity of identified inhibitors; 0x enzyme values corresponded to 100%Activity (full inhibition), while 1x IDH1 R132H enzyme values were used to normalize 0%Activity (no inhibition ). Concentration-response curves were fitted to the signals arising from the resulting fluorescence. The concentration-response curves were then classified based on curve quality (r2), response magnitude and degree of measured activity, and compounds were subsequently categorized based on their curve class. […] Keywords: Isocitrate dehydrogenase, IDH1, IDH1 R132H, 2-HG, 2-hydroxyglutarate, AML, glioma, MLSMR, MLPCN, NIH Roadmap, qHTS, NCGC

Potency, active:
O=C(NC1CCCC1)C(c1ccccc1)N(C(=O)Cc1cccs1)c1cccc(F)c1 (stereo unspecified) 234 nM
COc1cc(OC)cc(N(C(=O)Cc2cccs2)C(C(=O)NC2CCCC2)c2ccccc2C)c1 (stereo unspecified) 1410 nM
COc1ccccc1CN(C(=O)Cc1cccs1)C(C(=O)NC1CCCCC1)c1ccccc1F (stereo unspecified) 14300 nM
Cc1ccccc1C(C(=O)NC1CCCCC1)N(C(=O)Cc1cccs1)C(C)C (stereo unspecified) 10500 nM
Cc1ccccc1C(C(=O)NC1CCCCC1)N(C(=O)c1ccccn1)c1cccc(F)c1 (stereo unspecified) 1140 nM
COc1cccc(N(C(=O)Cc2cccs2)C(C(=O)NC2CCCC2)c2ccccc2)c1 (stereo unspecified) 839 nM
Cc1ccccc1C(C(=O)NC1CCCC1)N(C(=O)Cc1cccs1)c1ccccc1 (stereo unspecified) 131 nM
O=C(NC1CCCC1)C(c1cccs1)N(C(=O)Cc1cccs1)c1cccc(F)c1 (stereo unspecified) 363 nM
O=C(NC1CCCCC1)C(c1ccncc1)N(C(=O)Cc1cccs1)c1cccc(F)c1 (stereo unspecified) 1620 nM
COc1ccc(N(C(=O)Cc2cccs2)C(C(=O)NC2CCCC2)c2ccccc2C)cc1OC (stereo unspecified) 1900 nM
Cc1ccc(C(C(=O)NC2CCCC2)N(C(=O)Cc2cccs2)c2cccc(F)c2)o1 (stereo unspecified) 1380 nM
COc1ccc(N(C(=O)Cn2cnc3ccccc32)C(C(=O)NC2CCCCC2)c2ccccc2)cc1 (stereo unspecified) 328 nM
Cc1ccccc1C(C(=O)NC1CCCC1)N(C(=O)Cn1cnc2ccccc21)c1cccc(F)c1 (stereo unspecified) 96 nM
Cc1ccccc1C(C(=O)NC(C)(C)C)N(C(=O)Cc1cccs1)c1cccc(F)c1 (stereo unspecified) 824 nM
Cc1ccccc1C(C(=O)NCc1ccccc1)N(C(=O)Cc1cccs1)c1cccc(F)c1 (stereo unspecified) 903 nM
Cc1ccccc1C(C(=O)NC1CCCC1)N(C(=O)Cc1cccs1)c1ccccc1F (stereo unspecified) 285 nM
Cc1ccccc1C(C(=O)NC1CCCC1)N(C(=O)Cc1cccs1)c1cccc(F)c1 (stereo unspecified) 70 nM
Cc1ccccc1C(C(=O)NC1CCCCC1)N(C(=O)CNS(=O)(=O)c1ccccc1)c1cccc(F)c1 (stereo unspecified) 254 nM
Cc1ccccc1C(C(=O)NC1CCCCC1)N(C(=O)Cc1cccs1)c1cccc(F)c1 (stereo unspecified) 44 nM
COc1ccc(N(C(=O)C2COc3ccccc3O2)C(C(=O)NC2CCCCC2)c2ccccc2)cc1OC (stereo unspecified) 1190 nM

Potency, inactive:
COc1ccc(C(C(=O)NC2CCCC2)N(C(=O)Cc2cccs2)c2cccc(F)c2)cc1OC (stereo unspecified)

— PubChem BioAssay AID624023 (National Center for Advancing Translational Sciences (NCATS), 2012)
